G9a block – G9a (human) methyltransferase inhibition | G9a H3K9 monomethylation, AlphaScreen, 2 h | AID 504332 | 350,000 tested, 8.8% active | Potency, µM (titrated, usually from 102 µM), inactives show top-dose activity, negative = inhibition, hits mostly inhibitors | Q96KQ7; also: potency is read from the fitted curve at half-maximal effect; % is scaled to controls: 0 for no effect and ±100 for the full control effect; nearly all actives have a fitted effect of over 75% in size
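Methyltransferase reactions run at room temperature for 2 h (20 nM enzyme, 500 nM biotin-H3K9 peptide, 20 uM SAM) after a 15 min compound preincubation; product detected by AlphaScreen beads and anti-H3K9me1 antibody.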
PI5P4Ka inh – blocks human PI5P4K alpha kinase activity. P48426. max response, %. AID 652105. 330,000 tested, 1.2% active. PI5P4Kalpha enzyme, ADP-Glo luminescence, 60 min; stronger effect = lower value; active = max response of -50% or lower; inconclusive = between -30% and -50%; inactive = -30% or higher; also: value at the top dose of about 77 µM; % is scaled to controls: 0 for no effect and ±100 for the full control effect
Target sequence (P48426 whole entry, looked up): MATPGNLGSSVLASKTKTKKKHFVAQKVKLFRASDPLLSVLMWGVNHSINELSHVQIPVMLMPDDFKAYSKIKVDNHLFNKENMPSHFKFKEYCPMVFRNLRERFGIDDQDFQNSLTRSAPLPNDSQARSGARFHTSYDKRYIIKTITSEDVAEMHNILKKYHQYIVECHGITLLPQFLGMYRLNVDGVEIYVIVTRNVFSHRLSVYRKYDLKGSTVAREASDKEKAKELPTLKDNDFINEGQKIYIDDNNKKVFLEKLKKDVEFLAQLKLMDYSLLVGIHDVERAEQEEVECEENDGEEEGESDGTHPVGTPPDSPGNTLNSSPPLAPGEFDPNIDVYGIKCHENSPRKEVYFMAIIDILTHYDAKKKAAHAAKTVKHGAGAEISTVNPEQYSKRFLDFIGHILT
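Compounds were pin-transferred onto PI5P4Kalpha and substrate in HEPES pH 7.4 buffer with EGTA, CHAPS and 5% DMSO. ATP (5 microM final) started the reaction, which ran 60 minutes at room temperature before ADP-Glo detection.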
L3MBTL1 inh – L3MBTL1 (human) inhibition. Q9Y468. AlphaScreen L3MBTL1–H3K9me1 peptide binding. Potency, µM (series often up to 57.1 µM), inactives show at the highest dose activity, negative = inhibition, hits mostly inhibitors. 230,000 tested, 0.66% active. AID 485360; also: potency is read from the fitted curve at half-maximal effect; % is scaled to controls: 0 for no effect and ±100 for the full control effect; nearly all actives have a fitted effect of over 60% in size
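Read-out is AlphaScreen signal from streptavidin donor and nickel chelate acceptor beads (10 ug/mL final each) bridging L3MBTL1 (50 nM) and biotinylated K9-monomethylated H3(1-15) peptide (75 nM), after 30 min compound exposure at room temperature.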
HP1b chromo inh – inhibitors of HP1-beta chromodomain binding to methylated histone tails | 390,000 tested, 0.56% active | AlphaScreen HP1-beta / biotin-H3K9me3 peptide binding | P83916 | Potency, µM (doses to about 114 µM), for the others: at the top dose activity change, negative = inhibition, hits mostly inhibitors; also: potency is read from the fitted curve at half-maximal effect; nearly all actives have a fitted effect of over 70% in size
Target sequence (P83916 whole entry, looked up): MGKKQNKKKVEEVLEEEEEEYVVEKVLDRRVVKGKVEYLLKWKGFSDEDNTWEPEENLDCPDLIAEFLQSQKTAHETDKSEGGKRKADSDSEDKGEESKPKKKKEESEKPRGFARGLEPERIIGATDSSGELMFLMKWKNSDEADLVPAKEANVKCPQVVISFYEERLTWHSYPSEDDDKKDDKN
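AlphaScreen: HP1-beta (50 nM) preformed 30 min with biotin-H3(1-18)K9me3 peptide (50 nM) in PBS pH 7.4, 0.01% Tween-20. Compound added for 30 min at RT, then streptavidin donor/nickel chelate acceptor beads (10 ug/mL) for 30 min.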
JMJD2A Tudor – JMJD2A Tudor domain (human) inhibition | Potency, µM (top dose mostly 114 µM), for inactives: top-dose activity change, negative = inhibition, usual class: inhibitors | O75164 | 390,000 tested, 4.4% active | AlphaScreen JMJD2A-Tudor / H3K4me3 peptide binding; also: potency is read from the fitted curve at half-maximal effect; % is scaled to controls: 0 for no effect and ±100 for the full control effect; nearly all actives have a fitted effect of over 50% in size
BAZ2B inh – blocks human BAZ2B; AID 504333; Q9UIF8; AlphaScreen BAZ2B-H3K14Ac peptide displacement; Potency, µM (titrated, usually from 114 µM), inactives show at the highest dose activity change, negative = inhibition, most hits filed as inhibitors; 360,000 tested, 4.4% active; also: potency is read from the fitted curve at half-maximal effect; % is scaled to controls: 0 for no effect and ±100 for the full control effect; nearly all actives have a fitted effect of over 60% in size
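Complex of BAZ2B and biotin-H3K14Ac (50 nM apiece) forms over 30 min at RT, then faces library compounds up to 110 uM for another 30 min; AlphaScreen beads added, 20 min dark incubation, luminescence read.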
Active calls of the source: *; u = inconclusive; x = not tested or not shown; [ ] = dose if it differs, or a comment. A selection: hits, their analogues and other compounds. The true share with any hit is near 11%. Unless noted, calls follow the shape of the dose curve; as a rule, active = well fitted inhibition curve with a large enough effect; inconclusive = small, poorly fitted or top-dose-only effect; inactive = no such curve, though single readings can be large or run the other way.

SMILES | G9a block | PI5P4Ka inh | L3MBTL1 inh | HP1b chromo inh | JMJD2A Tudor | BAZ2B inh
COc1ccccc1-c1nn2c(=O)cc(CN3CCN(C(=O)COc4ccccc4Cl)CC3)nc2s1 | 9%[59 µM] | x | x | 12%[57 µM] | -16% | -4%
Fc1ccccc1N1CCN(Cc2ccc3c(c2)OCO3)CC1 | 7.9µM* | 0 | -1% | u | 3.5µM* | 35µM*
CCN(CC1CCCN(CCc2cccc(OC)c2)C1)C(=O)c1ccc(COC)o1 (stereo unspecified) | 28% | 4 | x | 41% | -20% | -2%
COc1ccc(NC(=S)NC(NC(=O)CF)C(Cl)(Cl)Cl)cc1[N+](=O)[O-] (stereo unspecified) | 22µM* | u | -3% | u | u | u
CCCOP(=O)(OCCC)C(Nc1ccc(C(C)C)cc1)c1ccc([N+](=O)[O-])cc1 (stereo unspecified) | u | x | -18% | -23% | u | 56µM*
CC(=O)[C@H]1CCC2C3CC[C@H]4C[C@@H](O)CC[C@]4(C)C3CC[C@@]21C (stereo partly specified) | x | 6 | 8% | 27% | -10% | x
CCOc1ccc(CN(CCc2ccc3c(c2)OCO3)Cc2cccc(Br)c2)cc1 | u | x | x | u | 5µM* | u
N[C@@H](Cn1ccc(=O)c(O)c1)C(=O)O | 10µM* | x | x | x | x | x
CC1(C)CC(=O)C2=C(C1)OC(N)=C([N+](=O)[O-])C2c1ccc(C#N)s1 (stereo unspecified) | -9%[12.7 µM] | -30 | -9% | 10% | -15% | u
O=C(CN1CCCCC1)c1ccccc1F | 25µM* | -2 | -5% | 53% | -6% | -12%
O=C(COc1ccc2ccccc2c1)N1CCN(C2CCN(Cc3ccccc3)CC2)CC1 | -48% | 12 | -7% | -3% | -24% | -4%
O=C(CCC(=O)N1CCOc2ccc(Cl)cc21)N1CCC2(CC1)OCCO2 | x | 0 | x | 46% | -12% | 4%
CCOC(=O)c1cnc2c(ccc3ccccc32)c1Nc1ccc(N(C)C)cc1 | 2.5µM* | x | x | 10µM* | 11µM* | 6.3µM*
Fc1ccc(CN2CCN(c3ccc(Cl)cc3)CC2)cc1 | -32% | 0 | x | 15% | -23% | -16%
C=CCn1c(O)c(C(CC)=NCc2cccnc2)c(=O)[nH]c1=O | -30% | 0 | 0% | 38% | 44% | -3%
CC[C@H]1CN2CC[C@@H]1C[C@H]2[C@@H](O)c1ccnc2ccc(OC)cc12 | 6%[21.5 µM] | x | x | x | x | x
O=C(Oc1ccc2cc(Br)ccc2c1)N1CCCCCC1 | 53%[59 µM] | x | 59% | x | x | 94%
Cc1ccc(C(C)C)c(OCCn2c(=O)oc3ccccc32)c1 | 41% | 14 | 11% | 231% | 61% | 101%
COc1ccc(-n2c(O)c(/C=C3\C=Nc4ccc(Br)cc43)c(=O)[nH]c2=O)c(OC)c1 | 32µM* | u | x | 5% | u | u
O=c1[nH]c(=O)n(Cc2ccco2)c(O)c1C=NCCN1CCOCC1 | u | -20 | -10% | 46% | -9% | 6%
FC(F)(F)c1ccc2c(c1)N(CCCN1CCN(CCCl)CC1)c1ccccc1S2 | 10µM* | -10 | x | -16% | 16µM* | 40µM*
CCCCCn1c(=O)c(C(=O)Nc2ccccc2N)c(O)c2ccccc21 | 30% | -1 | 3% | 47% | 1% | 2%
[O]=[Sb]([OH])([OH])[c]1ccccc1 | x | x | x | 4% | -30% | x
C=CCc1cc(C=C2C(=O)N(C)C(=O)N(C)C2=O)cc(OCC)c1OCc1ccccc1 | 3% | -55* | 32% | 290% | u | 3%
O=C(O)CCCc1ccc(N(CCCl)CCCl)cc1 | -1%[59 µM] | 4 | 1% | 22% | -31% | 56µM*
SMILES | G9a block | PI5P4Ka inh | L3MBTL1 inh | HP1b chromo inh | JMJD2A Tudor | BAZ2B inh
O=c1[nH]c(=S)n(-c2ccccc2F)c(O)c1C=NCc1ccco1 | 18%[59 µM] | 4 | 0% | 17% | -23% | -6%
CN1c2ccc([N+](=O)[O-])cc2CC2(C(=O)NC(=O)N(c3ccccc3)C2=O)C1c1ccccc1 (stereo unspecified) | -10%[59 µM] | 5 | -4% | -8% | -35% | -36%
COc1cc(OC)c(OC)cc1CNCCc1cccc(F)c1 | -15% | 3 | x | u | 7.9µM* | 56µM*
CCCCC(=O)N/N=C/c1c(O)n(Cc2ccco2)c(=O)[nH]c1=O | u | u | u | 40% | u | 50µM*
C[C@@H]1CCc2cc(F)cc3c(=O)c(C(=O)O)cn1c23 | 17%[21.5 µM] | x | x | x | x | x
O=C(Oc1ccccc1)N1CCC[C@@]2(CCN(Cc3ccccc3)C2)C1 | -3%[12.7 µM] | x | x | x | x | x
CCC1(c2ccccc2)CCC(=O)NC1=O (stereo unspecified) | 8%[59 µM] | x | x | x | x | x
CN(C)C(=S)SC(=S)N(C)C | 2.5µM* | x | x | x | x | x
Clc1ccccc1N1CCN(Cc2ccc3c(c2)OCO3)CC1 | -31%[12.7 µM] | 1 | -8% | u | 28µM* | 79µM*
CCOC(=O)c1ccc(NC(=O)C2C3C=CC(O3)C2C(=O)O)cc1 (stereo unspecified) | 35µM* | x | 4% | x | x | -3%
O=C1NC(=O)C(=CN2CCc3ccccc32)C(=O)N1 | 13µM* | 5 | -5% | 2% | -18% | -3%
Cc1cc(/C=C2\C(=O)NC(=O)N(c3ccccc3F)C2=O)c(C)n1-c1cc(C(=O)O)cc(C(=O)O)c1 | 10µM* | -78* | x | 13µM* | 11µM* | 28µM*
COc1ccc(N2C(=O)CC(N3CC=C(c4ccccc4)CC3)C2=O)cc1 (stereo unspecified) | 10µM* | -17 | -9% | 0% | -23% | -11%
O=C(COc1ccccc1)N1CCN(C2CCCC2)CC1 | 10µM* | 0 | -5% | -55% | 7.9µM* | -106%
CN(C)CCN(Cc1ccccc1)c1ccnc(N(C)C)c1C#N | 7.9µM* | -9 | -1% | u | 63µM* | u
Cc1ccc(NC(=O)CN2C(=O)CN=C(c3ccccc3)c3ccccc32)cc1Cl | -12%[59 µM] | x | x | 14% | -14% | -6%
CC[C@@H]1CN2CCc3cc(OC)c(OC)cc3[C@H]2C[C@@H]1C[C@@H]1NCCc2cc(O)c(OC)cc21 | -1%[21.5 µM] | x | x | x | x | x
CC(C)Nc1ccc(Nc2ccccc2)cc1 | 1.6µM* | u | x | 45µM* | 50µM* | 28µM*
C[C@@H]1O[C@H](C[N+](C)(C)C)C[C@@H]1O | 15%[59 µM] | x | x | x | x | x
COc1ccc(C(=O)C23CN4CN(CN(C4)C2)C3)cc1 | -42% | 3 | x | 23% | -21% | 8%

Screening data (PubChem)
